Potency data for six compounds are collected here from PubChem BioAssay (Tox21).

Records with an inconclusive call do not appear. Activity calls are given as the source filed them. Unless noted, calls follow the shape of the dose curve; as a rule, active = well fitted curve in the direction sought with a large enough effect in the repeat runs; inconclusive = weak or mixed curves; inactive = no such curve, though single readings can be large; an effect the other way counts as inactive or inconclusive.

A short description of assay [1]: qHTS assay for small molecules that induce genotoxicity in human embryonic kidney cells expressing luciferase-tagged ATAD5 (AID 651632). Also: nearly all actives have a fitted effect of over 15% in size. To be noted: HEK293T ATAD5-luciferase induction, 16 h; series mostly up to 83.3 µM. An outline of the steps:
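ATAD5-luc HEK293T, 2,000 cells/well; cpd or DMSO pin-transferred; 16 hr, 37C/5% CO2; Amplite 30 min RT; luminescence.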
Background: qHTS replaces the single test concentration by a dilution series.

A short description of assay [2]: qHTS assay for small molecule disruptors of the mitochondrial membrane potential - cell viability (AID 720634; calls by dose curve; also: nearly all actives have a fitted effect of over 20% in size; also: potency is read from the fitted curve at half-maximal effect). The note with it: HepG2 viability, ATP luminescence (CellTiter-Glo), 1 h; series mostly up to 83.2 µM. An outline of the steps: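 Cells: HepG2, 2,000/well, attached overnight. Compound 1 hr, 37 C/5% CO2. +m-MPI dye, +CellTiter-Glo 30 min RT. Readout: luminescence (ATP).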

Assay [3] is described as follows: qHTS assay for small molecule disruptors of the mitochondrial membrane potential (AID 720635). Also: potency is read from the fitted curve at half-maximal effect. The note with it: HepG2 mitochondrial membrane potential, Mito-MPS dye ratio; series mostly up to 83.2 µM. An outline of the steps: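 HepG2 cells (2,000/well) attached overnight at 37C, then took compound for 1 hr at 37C, 5% CO2. Mito-MPS dye was added for 30 min; fluorescence was read at 490/535 nm (monomers) and 540/590 nm (aggregates).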

A short description of assay [4]: qHTS assay to test for compound auto fluorescence at 590 nm (red) in HepG2 cells (AID 720674). The note with it: HepG2 autofluorescence, red 540/590 nm, 1 h; series mostly up to 91.3 µM. An outline of the steps:
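Intrinsic compound fluorescence in the red window (Ex/Em 540/590 nm) is measured in attached HepG2 cells exposed for 1 hr, DMSO vehicle as baseline, benchmarked to Rose Bengal sodium.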

Assay [5] in a line: qHTS assay to test for compound auto fluorescence at 535 nm (green) in HepG2 cells (AID 720675). The note with it: green autofluorescence 485/535 nm, 1 h; series mostly up to 91.3 µM.
Assay [6] can be described thus: qHTS assay to test for compound auto fluorescence at 460 nm (blue) in HEK293 cells (AID 720678). To be noted: blue autofluorescence 405/460 nm; series mostly up to 91.3 µM. An outline of the steps: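 HEK293, 2,000 cells/well, 10% dialyzed FBS; attach 4-5 hr 37C; pin compound or DMSO; o/n 37C/5% CO2; fluorescence 405/460 nm; triamterene-equivalent units.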
Assay [7] is described as follows: qHTS assay to test for compound auto fluorescence at 590 nm (red) in HEK293 cells (AID 720679). The note with it: red autofluorescence 540/590 nm; series mostly up to 91.3 µM. An outline of the steps:
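Intensity at 540nm excitation and 590nm emission is reported as Rose Bengal sodium-equivalent autofluorescence. Measurements followed overnight exposure (37C, 5% CO2) of HEK293 cells, 2,000 per well, to 23 nL compound.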

Assay [8] in a line: qHTS assay to test for compound auto fluorescence at 460 nm (blue) in HEK293 cell free culture (AID 720681). The note with it: cell-free medium, autofluorescence 405/460 nm (blue); series mostly up to 91.3 µM. An outline of the steps: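 Test compounds were pinned into cell-free culture medium (DMEM with 10% FBS) and fluorescence was read directly at Ex/Em 405/460 nm. Signals were expressed as fluorescence equivalents of triamterene, with DMSO vehicle as control.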

Assay [9] can be described thus: qHTS assay to test for compound auto fluorescence at 535 nm (green) in HEK293 cell free culture (AID 720682). The note with it: cell-free medium, green autofluorescence 485/535 nm; series mostly up to 91.3 µM. An outline of the steps: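 Compounds were pin-transferred into cell-free DMEM with 10% FBS, and green fluorescence was read at excitation 485 nm and emission 535 nm. Intensities were expressed as fluorescein-equivalent values.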

Assay [10] is described as follows: qHTS assay to test for compound auto fluorescence at 590 nm (red) in HEK293 cell free culture (AID 720683). To be noted: cell-free medium autofluorescence, Ex540/Em590 red; series mostly up to 91.3 µM. An outline of the steps:
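Tox21 10K library compounds were pinned into cell-free DMEM with 10% FBS and fluorescence was read at excitation 540 nm. Activity is expressed as Rose Bengal sodium equivalency.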

Assay [11] is described as follows: qHTS assay to test for compound auto fluorescence at 590 nm (red) in HepG2 cell free culture (AID 720684). To be noted: cell-free medium autofluorescence, red 540/590 nm; series mostly up to 91.3 µM. An outline of the steps: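 Red fluorescence (540 nm excitation, 590 nm emission) was measured after compound transfer into cell-free MEM supplemented with 10% FBS. Values are equivalencies against Rose Bengal sodium.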

Assay [12] can be described thus: qHTS assay to test for compound auto fluorescence at 460 nm (blue) in HepG2 cell free culture (AID 720685). The note with it: Cell-free culture medium, blue autofluorescence 405/460 nm; series mostly up to 91.3 µM. An outline of the steps:
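Compound (23 nL) or DMSO pinned into cell-free MEM with 10% FBS; blue fluorescence read at 405/460 nm excitation/emission, expressed as auto-fluorescence equivalency to triamterene.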

Assay [13] can be described thus: qHTS assay to test for compound auto fluorescence at 535 nm (green) in HepG2 cell free culture (AID 720686). The note with it: Cell-free medium, green autofluorescence 485/535 nm; series mostly up to 91.3 µM.
A short description of assay [14]: qHTS assay to test for compound auto fluorescence at 460 nm (blue) in HepG2 cells (AID 720687). To be noted: autofluorescence 405/460 nm, 1 h; series mostly up to 91.3 µM. An outline of the steps:
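Cells (2,000/well in MEM with 10% FBS) attached overnight at 37 C, then were exposed to compound or DMSO for 1 hr at 37 C, 5% CO2. Fluorescence read at Ex/Em 405/460 nm, expressed as triamterene-equivalent signal.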

Assay [15] concerns the target Glucocorticoid receptor (Homo sapiens) (UniProt P04150). Briefly: qHTS assay to identify small molecule agonists of the glucocorticoid receptor (GR) signaling pathway (AID 720691; active = well fitted activation curve with a large enough effect in the signal ratio in the repeat runs, not every such curve was filed as active; the % refers to the signal ratio). To be noted: GR-bla HeLa, beta-lactamase reporter ratio, 18 h; activation: at 62.4 µM (top of the series). An outline of the steps:
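Fluorescence intensity from LiveBLAzer B/G FRET substrate (2 h, room temperature) reports beta-lactamase expression driven by the glucocorticoid response element in GR-bla HeLa cells after 18 h compound exposure at 37 C.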

The target is the same in assay [16]. Briefly: qHTS assay to identify small molecule antagonists of the glucocorticoid receptor (GR) signaling pathway (AID 720692; active = well fitted inhibition curve with a large enough effect in the signal ratio in the repeat runs, not every such curve was filed as active; the % refers to the signal ratio; also: potency is read from the fitted curve at half-maximal effect). The note with it: GR-bla HeLa, beta-lactamase FRET ratio, dexamethasone-stimulated, 18 h; series mostly up to 58.5 µM. An outline of the steps:
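HeLa GR-bla cells; cmpd + dex 5 nM final, 18 h 37 C; LiveBLAzer B/G FRET substrate 2 h RT; fluorescence intensity read. Antagonist mode, qHTS.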

The nature of assay [17]: qHTS assay for small molecule agonists of the p53 signaling pathway - cell viability (AID 651633; calls by dose curve; also: nearly all actives have a fitted effect of over 30% in size; also: potency is read from the fitted curve at half-maximal effect). To be noted: p53RE-bla HCT-116 viability, ATP luminescence, 16 h; series mostly up to 83.3 µM. An outline of the steps: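 p53RE-bla cells, seeded at 4,000 per well and rested 5 h at 37 C/5% CO2, received compounds in DMSO for 16 h at 37 C. CellTiter-Glo was then added, and luminescence was read after 30 min at room temperature to gauge cytotoxicity.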

The nature of assay [18]: qHTS assay for small molecules that induce genotoxicity in human embryonic kidney cells expressing luciferase-tagged ATAD5 - cell viability (AID 651634; calls by dose curve; also: nearly all actives have a fitted effect of over 25% in size; also: potency is read from the fitted curve at half-maximal effect). To be noted: HEK293T ATAD5-luc cells viability, CellTiter-Fluor, 15.5 h; series mostly up to 83.3 µM. An outline of the steps:
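Fluorescence from CellTiter-Fluor, reporting protease activity within live cells, served as the viability read-out. HEK293T cells carrying luciferase-tagged ATAD5 had been treated with compound for 15.5 hr at 37C.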

Assay [19] can be described thus: qHTS assay to test for compound auto fluorescence at 535 nm (green) in HEK293 cells (AID 720680). To be noted: green autofluorescence 485/535 nm; series mostly up to 91.3 µM.

Sequence of Glucocorticoid receptor (Homo sapiens) (P04150 whole entry, looked up): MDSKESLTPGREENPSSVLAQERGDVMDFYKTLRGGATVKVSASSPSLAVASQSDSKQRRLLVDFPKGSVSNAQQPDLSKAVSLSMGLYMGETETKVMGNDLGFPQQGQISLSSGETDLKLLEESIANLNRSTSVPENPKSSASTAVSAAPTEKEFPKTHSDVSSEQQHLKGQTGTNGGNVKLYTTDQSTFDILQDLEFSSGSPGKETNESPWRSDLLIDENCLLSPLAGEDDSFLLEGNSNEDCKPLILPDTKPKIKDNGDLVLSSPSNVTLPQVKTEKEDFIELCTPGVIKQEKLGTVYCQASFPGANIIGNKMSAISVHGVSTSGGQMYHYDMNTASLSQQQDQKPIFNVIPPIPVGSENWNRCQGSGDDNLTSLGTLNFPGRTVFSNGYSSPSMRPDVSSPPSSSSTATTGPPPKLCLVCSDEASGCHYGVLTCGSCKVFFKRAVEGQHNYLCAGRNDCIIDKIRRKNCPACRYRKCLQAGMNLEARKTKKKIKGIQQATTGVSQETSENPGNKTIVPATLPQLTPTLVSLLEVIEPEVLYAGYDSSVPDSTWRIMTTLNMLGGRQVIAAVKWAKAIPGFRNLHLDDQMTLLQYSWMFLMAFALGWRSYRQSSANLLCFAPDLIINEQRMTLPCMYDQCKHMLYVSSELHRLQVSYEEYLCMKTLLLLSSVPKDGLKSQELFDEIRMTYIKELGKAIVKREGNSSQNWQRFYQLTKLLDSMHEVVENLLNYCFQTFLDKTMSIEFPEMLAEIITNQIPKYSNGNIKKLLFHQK

As for `O=C1Nc2ccc(Cl)cc2[C@@](C#CC2CC2)(C(F)(F)F)O1`, the Potency entry in assay [1], in assay [4], in [5], in assay [6], in [7] and in assay [8] was “inactive” throughout. Also, the Potency result in assay [9], in assay [10], in assay [11], in [12], in assay [13] and in assay [14] was “inactive” each time. Moreover, in assay [15], the Potency entry was “inactive”. In addition, the values for the Potency in assay [2], in assay [3] and in assay [16] were 29.8 µM (active), 4.73 µM (active) and 23.9 µM (active), respectively.
As for `NCCCC(O)(P(=O)(O)O)P(=O)(O)O`, the Potency entry in assay [17], in assay [18], in assay [2], in [3], in [4] and in assay [6] was “inactive” in each case. For the same compound, the Potency result in assay [7], in assay [19], in assay [8], in [9], in assay [10] and in assay [11] was “inactive” throughout. Also, the Potency entry in assay [12], in [13], in assay [14] and in assay [16] was “inactive” in each case.
Take `COC(=O)C1=C(C)NC(C)=C(C(=O)OCCCN2CCC(c3ccccc3)(c3ccccc3)CC2)C1c1cccc([N+](=O)[O-])c1` (stereo not given): the results for the Potency in assay [17] and in [18] were 26.6 µM (active) and 23.7 µM (active), respectively. The Potency result in assay [2], in assay [4], in assay [5], in assay [6], in [7] and in [19] was “inactive” in each case. Moreover, the Potency entry in assay [8], in assay [9], in assay [10], in assay [12], in assay [13] and in assay [14] was “inactive” throughout.
On to `C=CCCCCCCC=C`, for which the Potency result in assay [17], in assay [18], in [2], in assay [4], in [5] and in [6] was “inactive” in each case. The Potency result in assay [7], in [19], in [8], in assay [9], in [11] and in assay [12] was “inactive” in each case. Also, the Potency entry in assay [13] and in [14] was “inactive” in each case.
In the case of `CC1=C(/C=C/C(C)=C/C=C/C(C)=C\C=O)C(C)(C)CCC1`, the Potency entry in assay [2], in assay [4], in assay [5], in [6], in assay [7] and in [19] was “inactive” each time. The Potency entry in assay [8], in assay [9], in [10], in [11], in [12] and in assay [13] was “inactive” each time. Also, the Potency entry in [14] is “inactive”. The Potency in assay [3] was 57.9 µM (active).
In the case of `CCCCCCOc1cc(C)c(O)c(C)c1C`, the Potency result in [1], in assay [4], in assay [6], in assay [7], in assay [19] and in [8] was “inactive” in each case. Further, the Potency result in assay [9], in assay [13] and in assay [14] was “inactive” throughout. Moreover, the Potency in [2] is 27.6 µM (active); in [3] it was 5.51 µM (active).
